We go through seven compounds from the supplement of paper PMC9492666.

The structures appear in SMILES notation.
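Further: breast cancer cell viability read out with the CCK-8 kit after co-treatment of each compound with the ferroptosis inducer RSL3.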

In the test the test system is MDA-MB-231. Nature of the test: relative cell viability, compound + RSL3, vs DMSO (fraction of DMSO control); higher = less growth inhibition. Particulars: 72 h.
On to `CC(C)[C@H]1CC[C@H](C(=O)N[C@H](Cc2ccccc2)C(=O)O)CC1` [Nateglinide] + COC(=O)c1ccc([C@H]2c3[nH]c4ccccc4c3C[C@H](C(=O)OC)N2C(=O)CCl)cc1 [RSL3], for which the relative cell viability was found to be 0.487.

For the compound `CC(=O)N1CCN(c2ccc(OCC3COC(Cn4ccnc4)(c4ccc(Cl)cc4Cl)O3)cc2)CC1` (configuration not stated) [Ketoconazole] + COC(=O)c1ccc([C@H]2c3[nH]c4ccccc4c3C[C@H](C(=O)OC)N2C(=O)CCl)cc1 [RSL3], the relative cell viability worked out at 0.488.

For the compound `CCCCCCCCCCCC1=C(O)C(=O)C=C(O)C1=O` [Embelin] + COC(=O)c1ccc([C@H]2c3[nH]c4ccccc4c3C[C@H](C(=O)OC)N2C(=O)CCl)cc1 [RSL3], the relative cell viability amounted to 0.471.

As to `Cc1c(C(=O)NN2CCOCC2)nn(-c2ccc(Cl)cc2Cl)c1-c1ccc(I)cc1` + COC(=O)c1ccc([C@H]2c3[nH]c4ccccc4c3C[C@H](C(=O)OC)N2C(=O)CCl)cc1 [RSL3], the relative cell viability worked out at 0.297.

In the case of `O=c1ccc2cc(O)c(O)cc2o1` [Esculetin] + COC(=O)c1ccc([C@H]2c3[nH]c4ccccc4c3C[C@H](C(=O)OC)N2C(=O)CCl)cc1 [RSL3], the relative cell viability turned out to be 0.497.

For the compound `CC(=O)O[C@H](CC=C(C)C)C1=CC(=O)c2c(O)ccc(O)c2C1=O` [Acetyl shikonin] + COC(=O)c1ccc([C@H]2c3[nH]c4ccccc4c3C[C@H](C(=O)OC)N2C(=O)CCl)cc1 [RSL3], the relative cell viability was 0.681.

Regarding `CC[C@H](C)C(=O)O[C@H]1C[C@@H](C)C=C2C=C[C@H](C)[C@H](CC[C@@H]3C[C@@H](O)CC(=O)O3)[C@H]21` [Lovastatin] + COC(=O)c1ccc([C@H]2c3[nH]c4ccccc4c3C[C@H](C(=O)OC)N2C(=O)CCl)cc1 [RSL3], the relative cell viability stood at 0.491.
